# In PubChem BioAssay:
# Several values for one entry are separate records, joined by “and”; a condition that tells them apart may be missing. Identical values can stand only once. Records with an inconclusive call do not appear. For some assays here: Measured potencies and affinities stand elsewhere. Activity calls are given as the source filed them. Unless noted, the rule behind the calls is not given here.
# How the values were obtained:
# [1] = blockers of polyQ-driven CASP3 activation – cell-based (AID 1583); conditions: polyglutamine-induced caspase-3 activation, cell assay; stronger effect = higher value;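 tested at 10 µM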
# [2] = yeast 75Q aggregation reduction – 75Q-TubU reporter (AID 1593); conditions: Yeast 75Q polyglutamine aggregation reporter
# [3] = restoration of touch response, mutant HTT neurons – whole organism, C. elegans mechanosensory neurons, N-terminal huntingtin (AID 1599); conditions: C. elegans polyQ-huntingtin mechanosensory neurons, stronger effect = higher value
# [4] = blockers of cytochrome c efflux from mitochondria – biochemical, purified mitochondria (AID 1603); conditions: stronger effect = lower value;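 note: mouse liver mitochondria challenged with calcium chloride; signal normalized to the plate average as 100%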
# [5] = polyglutamine aggregate formation blockers (AID 1604); conditions: polyglutamine-induced protein aggregation inhibition assay; stronger effect = higher value; tested at 2.5 µM
# [6] = glutamate transport activators, MN-1 cells, MN-1 cell line (AID 1612); conditions: MN-1 motor neuron cells, stronger effect = higher value;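 note: tested at 1 µM final; 0% = mean of DMSO vehicle wells on each plate; positive means more glutamate uptake than control and negative means less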
# [7] = GFP-Q80 aggregate reduction, neuronal-like cells, cell-based, NGF-treated PC12, GFPQ80 (AID 1614); conditions: PC12 NGF-treated GFP-polyQ80 inclusion reduction;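 note: lower means fewer inclusions and 0 means no inclusions at all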
# [8] = 75Q-TubH aggregate inhibition, S. cerevisiae, yeast (AID 1616); conditions: S. cerevisiae 75Q-TubH polyglutamine aggregation suppression; stronger effect = higher value
# [9] = compounds altering circadian rhythm period length – cell-based, LOPAC library, luminescence reporter (AID 2774); conditions: circadian reporter cells, at 7 µM, actives lie on both sides;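 note: values are relative to mean of DMSO wells on each plate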
# [10] = test system: Hepatitis C virus NS3 helicase; assay: blockers of NS3h binding to ssDNA – biochemical, fluorescence polarization, LOPAC1280 library, primary screen (AID 687035; in the data active = inhibition above about 37%); conditions: Purified HCV NS3 helicase, Cy5-dT15 ssDNA binding fluorescence polarization; stronger effect = higher value; concentration not given here
# [11] = compounds altering Cy5-DNA-NS3h complex signal – biochemical, LOPAC1280, artefact control for HCV NS3 helicase inhibitor project (AID 687037); conditions: Cy5-DNA-NS3h complex fluorescence interference counterscreen
# [12] = biological target: 6-phosphogluconate dehydrogenase, decarboxylating (Homo sapiens) (UniProt P52209); assay: inhibition of human phosphogluconate dehydrogenase – biochemical, recombinant enzyme, NADPH absorbance, primary screen (AID 1159550;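 active = at least 20% inhibition of 6-phosphogluconate dehydrogenase activity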); conditions: recombinant 6PGD, NADPH absorbance 341 nm; at 10 µM; stronger effect = higher value
# Sequence of 6-phosphogluconate dehydrogenase, decarboxylating (Homo sapiens) (P52209 whole entry, looked up): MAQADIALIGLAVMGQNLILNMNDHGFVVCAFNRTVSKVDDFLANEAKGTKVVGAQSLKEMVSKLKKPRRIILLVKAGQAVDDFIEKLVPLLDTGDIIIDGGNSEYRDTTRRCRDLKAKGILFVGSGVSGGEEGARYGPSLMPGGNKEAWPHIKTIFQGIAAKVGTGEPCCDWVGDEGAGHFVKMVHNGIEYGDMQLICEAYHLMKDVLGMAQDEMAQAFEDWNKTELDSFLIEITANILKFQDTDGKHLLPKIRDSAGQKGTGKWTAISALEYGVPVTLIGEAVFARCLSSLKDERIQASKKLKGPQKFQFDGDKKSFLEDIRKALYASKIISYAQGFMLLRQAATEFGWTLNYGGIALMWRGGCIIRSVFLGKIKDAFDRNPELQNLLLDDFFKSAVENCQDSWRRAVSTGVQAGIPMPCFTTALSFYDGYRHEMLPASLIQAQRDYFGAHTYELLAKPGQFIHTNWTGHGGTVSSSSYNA
# [13] = EMT-state selective cytotoxicity in co-culture – imaging, PC-3E GFP, TEM4-18 mCherry, primary screen (AID 1345086;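 active = compounds killing one labelled cell type while sparing the other, by normalised counts and ratio limits, not self-fluorescent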;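 for all read-outs here: cells exposed to compound for 72 h before imaging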;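 for red/green cell ratio (normalised): normalised mesenchymal count divided by normalised epithelial count so high means epithelial killing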); conditions: PC-3E GFP / TEM4-18 mCherry co-culture, imaging cell counts, at 1 µM; for red/green cell ratio (normalised): actives lie on both sides, counts scaled to control wells, 1 = unselective
# [14] = viability loss with induced miR-34 in A549 – imaging, A549 dox-inducible miR-34, nuclei and caspase counts, primary screen (AID 1347080;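 active = compounds whose cell count with miR-34 switched on is under 0.7 times the count with it off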); conditions: A549 miR-34 inducible, Hoechst nuclei count, 48 h
# [15] = blockers of cellular phospholipid synthesis – cell-based, LOPAC library, screen 4, primary screen (AID 1347384); conditions: animal cells, phospholipid biosynthesis inhibition screen; at 10 µM
# [16] = biological target: Mitogen-activated protein kinase 7 (Homo sapiens) (UniProt Q13164); assay: Gal4-ERK5 driven luciferase induction – cell-based, HTS, primary screen (AID 1508626;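 active = luciferase signal above three times the same-plate solvent-only control wells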;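 note: luciferase driven by Gal4-ERK5 fusion binding five Gal4 sites before minimal TATA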); conditions: HeLa Gal4-ERK5 transactivation, 18 h, at 5 µM, stronger effect = higher value
# Sequence of Mitogen-activated protein kinase 7 (Homo sapiens) (Q13164 whole entry, looked up, the tested form may be a part): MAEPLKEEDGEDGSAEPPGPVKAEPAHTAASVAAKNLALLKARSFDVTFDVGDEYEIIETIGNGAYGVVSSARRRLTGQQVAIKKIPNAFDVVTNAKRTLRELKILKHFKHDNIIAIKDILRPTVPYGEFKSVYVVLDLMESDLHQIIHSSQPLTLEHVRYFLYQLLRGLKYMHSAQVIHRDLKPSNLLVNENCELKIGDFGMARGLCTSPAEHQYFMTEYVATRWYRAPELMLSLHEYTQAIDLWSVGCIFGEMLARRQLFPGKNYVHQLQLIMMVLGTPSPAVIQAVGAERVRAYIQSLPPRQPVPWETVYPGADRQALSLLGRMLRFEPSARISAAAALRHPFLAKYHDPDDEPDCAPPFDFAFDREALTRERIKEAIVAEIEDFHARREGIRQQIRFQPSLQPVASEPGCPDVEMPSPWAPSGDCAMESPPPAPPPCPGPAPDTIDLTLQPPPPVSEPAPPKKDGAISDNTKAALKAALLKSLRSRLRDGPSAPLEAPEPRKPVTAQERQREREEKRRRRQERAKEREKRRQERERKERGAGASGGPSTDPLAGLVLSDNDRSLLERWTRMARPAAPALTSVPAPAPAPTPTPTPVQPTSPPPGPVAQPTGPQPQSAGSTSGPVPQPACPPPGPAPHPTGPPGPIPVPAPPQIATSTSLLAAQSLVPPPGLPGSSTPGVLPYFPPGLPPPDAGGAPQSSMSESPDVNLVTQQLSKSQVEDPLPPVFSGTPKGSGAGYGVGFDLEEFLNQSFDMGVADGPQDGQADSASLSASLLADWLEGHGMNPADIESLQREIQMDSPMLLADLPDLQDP
# [17] = galactose survival enhancers in mitochondrial complex I cybrids – cell-based, galactose medium, ATP luminescence, primary screen (AID 1645843;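 active = z-score of at least 1.8 in each of two replicates, scored against plate mean and spread of sample wells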;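 note: positive z means more ATP and so rescue of galactose-driven cybrid death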); conditions: complex I mutant cybrid cells, 72 h, stronger effect = higher value
# [18] = biological target: ATP-dependent translocase ABCB1 (Homo sapiens) (UniProt P08183); assay: P-glycoprotein substrate transport blockade – cell-based (AID 377; in the data active = fluorescence slope change above about 50%); conditions: MDR1-expressing cells, fluorescent substrate accumulation slope; stronger effect = higher value; concentration not given here
# Sequence of ATP-dependent translocase ABCB1 (Homo sapiens) (P08183 whole entry, looked up): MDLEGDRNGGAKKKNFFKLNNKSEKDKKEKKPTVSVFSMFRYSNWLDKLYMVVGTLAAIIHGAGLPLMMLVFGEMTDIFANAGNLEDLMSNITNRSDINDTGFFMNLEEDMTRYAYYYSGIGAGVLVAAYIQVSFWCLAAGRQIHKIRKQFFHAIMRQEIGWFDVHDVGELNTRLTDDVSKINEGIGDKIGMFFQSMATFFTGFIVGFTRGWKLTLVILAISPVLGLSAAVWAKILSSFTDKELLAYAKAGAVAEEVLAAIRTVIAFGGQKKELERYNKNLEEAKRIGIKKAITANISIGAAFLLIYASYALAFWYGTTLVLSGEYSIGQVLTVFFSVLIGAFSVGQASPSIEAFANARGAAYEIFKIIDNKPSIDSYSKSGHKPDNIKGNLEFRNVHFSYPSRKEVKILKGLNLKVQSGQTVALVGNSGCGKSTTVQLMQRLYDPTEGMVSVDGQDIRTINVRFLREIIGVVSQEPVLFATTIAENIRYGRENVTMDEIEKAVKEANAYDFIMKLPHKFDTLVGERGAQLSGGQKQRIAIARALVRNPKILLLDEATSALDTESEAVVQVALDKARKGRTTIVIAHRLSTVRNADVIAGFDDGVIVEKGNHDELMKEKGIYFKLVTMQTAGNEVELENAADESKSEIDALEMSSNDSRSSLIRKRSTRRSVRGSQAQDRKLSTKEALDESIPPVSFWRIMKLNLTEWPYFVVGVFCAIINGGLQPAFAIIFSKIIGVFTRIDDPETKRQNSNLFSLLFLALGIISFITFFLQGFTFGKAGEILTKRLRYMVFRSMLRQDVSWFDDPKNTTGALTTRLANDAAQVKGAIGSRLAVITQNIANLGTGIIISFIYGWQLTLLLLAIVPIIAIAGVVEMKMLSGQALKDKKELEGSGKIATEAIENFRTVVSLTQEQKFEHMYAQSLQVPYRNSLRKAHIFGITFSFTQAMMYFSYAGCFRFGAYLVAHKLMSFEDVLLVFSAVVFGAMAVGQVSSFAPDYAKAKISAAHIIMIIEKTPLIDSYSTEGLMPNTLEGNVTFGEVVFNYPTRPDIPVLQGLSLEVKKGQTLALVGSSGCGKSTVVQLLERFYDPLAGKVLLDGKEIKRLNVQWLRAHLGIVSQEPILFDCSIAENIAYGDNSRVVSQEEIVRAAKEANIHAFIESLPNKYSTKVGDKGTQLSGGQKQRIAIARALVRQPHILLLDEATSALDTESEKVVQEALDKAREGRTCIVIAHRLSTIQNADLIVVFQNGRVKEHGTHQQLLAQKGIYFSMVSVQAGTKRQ
# [19] = P. berghei load reduction in hepatocytes – cell-based, HepG2, luciferase luminescence, HepG2 viability, primary screen (AID 624349; in the data active = parasite load remaining mostly below about 12%, no sharp cut-off; inactive = mostly above about 10%;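 note: 100% = mean of DMSO negative control wells on the same plate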); conditions: P. berghei liver stage in HepG2, luciferase luminescence, concentration not given here; parasite load remaining: stronger effect = lower value; viability: measured here: HepG2 viability without parasites
# [20] = rescue of PC12 cells from polyQ htt toxicity – LDH release (AID 1610); conditions: PC12 mutant huntingtin toxicity, final LDH at 4 uM, stronger effect = lower value
# [21] = compounds altering viability of human ES cells (AID 493140); conditions: human embryonic stem cell survival screen; stronger effect = higher value;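 note: cells exposed to compounds for four days before counting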
# [22] = chitosan synthesis blockers in C. neoformans – flow cytometry, Cibacron Brilliant Red staining (AID 1347148); conditions: Cryptococcus neoformans chitosan, stronger effect = lower value; at 10 µM unless noted;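 note: compound exposure lasted three days at 37 degrees C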
# [23] = MELAS cybrid and Rieske KO viability enhancers – cell-based, MELAS cybrids, Rieske KO mouse fibroblasts, CellTiter-Glo, primary screen (AID 1508586;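 active = mean z-score across replicates of 1.96 or higher in either the MELAS or the Rieske mutant cell line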;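 note: z relative to plate mean and SD of compound and empty wells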); conditions: low glucose
# [24] = measured here: epithelial PC-3E GFP cell survival
# [25] = measured here: mesenchymal TEM4-18 mCherry cell survival
# [26] = stronger effect = lower value, cell number ratio, induced over uninduced
# [27] = measured here: relative caspase fold change +Dox/-Dox
# [28] = measured here: total cells with miR-34 induction, stronger effect = lower value
# [29] = measured here: total cells without miR-34 induction
smiles,measurement,setting,value
Cn1c(=O)c2[nH]c(C3CCCC3)nc2n(C)c1=O,inhibition,[1],24.6%
same,score,[2],1.3
same,rescue above control,[3],12.7
same,cytochrome c release ratio,[4],0.91
same,inhibition of aggregation,[5],-13.7%
same,glutamate uptake change,[6],10.7%
same,inclusion score,[7],1.5
same,aggregation suppression score,[8],1.14
same,period change,[9],0.02 h (inactive)
same,inhibition,[10],-1% (inactive)
same,fluorescence ratio (interference),[11],1 (inactive)
same,inhibition,[12],-7.2% (inactive)
same,red/green cell ratio (normalised),[13],0.82 (inactive)
same,normalised cell number,[13]; [24],1.23
same,normalised cell number,[13]; [25],1.01
same,fold change,[14]; [26],0.947 (inactive)
same,fold change,[14]; [27],1.51
same,cell count,[14]; [28],9200
same,cell count,[14]; [29],9710
same,outcome,[15],inactive
same,luciferase signal,[16],44 AU (inactive)
same,z-score,[17],0.92 (inactive)
NCCCCN=C(N)N,fluorescence slope change,[18],53.1% (active)
same,period change,[9],0.06 h (inactive)
same,parasite load remaining,[19],166% (inactive)
same,viability,[19],87.2%
same,inhibition,[10],1% (inactive)
same,fluorescence ratio (interference),[11],1 (inactive)
same,inhibition,[12],-2.27% (inactive)
same,red/green cell ratio (normalised),[13],0.84 (inactive)
same,normalised cell number,[13]; [24],1.01
same,normalised cell number,[13]; [25],0.85
same,fold change,[14]; [26],1.06 (inactive)
same,fold change,[14]; [27],2.32
same,cell count,[14]; [28],10300
same,cell count,[14]; [29],9670
same,outcome,[15],inactive
same,luciferase signal,[16],64 AU (inactive)
same,z-score,[17],0.245 (inactive)
COc1cc2ccc(=O)oc2cc1O,inhibition,[1],-26.2%
same,score,[2],1.15
same,rescue above control,[3],11.4
same,cytochrome c release ratio,[4],0.77
same,inhibition of aggregation,[5],0%
same,normalised LDH release,[20],0.874
same,glutamate uptake change,[6],13.8%
same,inclusion score,[7],2
same,aggregation suppression score,[8],1.62
same,survival,[21],12.4 (inactive)
same,parasite load remaining,[19],104% (inactive) and 103% (inactive)
same,viability,[19],106% and 66.2%
same,inhibition,[12],-1.14% (inactive)
same,red/green cell ratio (normalised),[13],1.11 (inactive)
same,normalised cell number,[13]; [24],0.86
same,normalised cell number,[13]; [25],0.96
same,fold change,[14]; [26],0.946 (inactive)
same,fold change,[14]; [27],1.18
same,cell count,[14]; [28],8620
same,cell count,[14]; [29],9110
same,luciferase signal,[16],40 AU (inactive)
CC(C)Cn1c(=O)n(C)c(=O)c2[nH]cnc21,inhibition,[1],10.7%
same,score,[2],1.18
same,rescue above control,[3],-7.15
same,cytochrome c release ratio,[4],0.66
same,inhibition of aggregation,[5],80.3%
same,glutamate uptake change,[6],11.7%
same,inclusion score,[7],2
same,aggregation suppression score,[8],1.34
same,period change,[9],0.065 h (inactive)
same,parasite load remaining,[19],31.6% (inactive)
same,viability,[19],71.5%
same,inhibition,[10],-1% (inactive)
same,fluorescence ratio (interference),[11],0.9 (inactive)
same,inhibition,[12],-0.657% (inactive) and 4.73% (inactive)
same,red/green cell ratio (normalised),[13],0.79 (inactive) and 0.82 (inactive)
same,normalised cell number,[13]; [24],1.26 and 1.32
same,normalised cell number,[13]; [25],1 and 1.09
same,fold fluorescence,[22],4.08 [at 225 µM] (inactive)
same,outcome,[15],inactive
same,z-score,"[23]; MELAS cybrid survival, CellTiter-Glo 48 h, stronger effect = higher value",-0.413 (inactive) and 0.263 (inactive)
same,z-score,"[23]; Rieske KO mouse fibroblast survival, CellTiter-Glo 72 h",0.307 and 0.838
same,luciferase signal,[16],504 AU (active)
same,z-score,[17],0.71 (inactive) and -0.29 (inactive) and 0.67 (inactive)
